Measured values published in the supplement of paper PMC3334620.
In all, about 33,000 sequences were measured (“E-score (-0.5 to 0.5)”: median about -0.04, highest 2% from about 0.36 on). Only a selection was taken, and the highest values are over-represented in it overall.

Target: T1, Hmlalpha2 (UniProt P0CY09)
T1 sequence: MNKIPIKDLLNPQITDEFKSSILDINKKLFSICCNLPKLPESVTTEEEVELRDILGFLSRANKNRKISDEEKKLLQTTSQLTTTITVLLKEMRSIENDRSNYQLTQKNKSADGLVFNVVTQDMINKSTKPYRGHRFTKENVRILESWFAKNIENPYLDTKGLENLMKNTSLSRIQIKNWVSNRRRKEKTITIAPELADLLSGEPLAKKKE
Test: PBM E-score (8-mer binding enrichment) (E-score (-0.5 to 0.5)); higher = stronger / more preferred TF binding
Conditions: protein concentration: 200 nM; construct: GST-full length
Outline: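 Full-length yeast transcription factors or their DNA-binding domains, GST-tagged and expressed with PURExpress, were applied at about 100-200 nM to universal all-10-mer Agilent arrays. These arrays had been made double-stranded by primer extension on fresh or once-stripped slides. Detection used fluorescent anti-GST, normalisation used masliner, and E-scores for ungapped eight-base words pooled with reverse complements came from the Universal PBM Analysis Suite.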

Sequence | PBM E-score
CTACACAA | 0.369
CGGAGGGC | -0.293
ATGTTACC | 0.317
GCGTATAA | 0.337
ACGTCCTC | -0.162
ATGGTAGC | -0.037
CCCTAACG | -0.0128
CAGGCGAA | 0.0909
CGGGATAC | -0.16
GAGTTAGA | -0.0875
GTGTATTA | 0.421
ACGTATTG | 0.292
ACAGTGTA | 0.244
ACGATTTA | 0.244
AACACATG | 0.363
GCGTAAAC | 0.404
CTGTGTCA | 0.0766
AAGTAAAC | 0.283
TATATACA | 0.389
ACACGGAA | 0.376
TCGTTTAA | 0.293
AGAGGCCT | -0.263
ATTATGTA | 0.415
CGACATGA | 0.319
ACTGCAGG | -0.11

Sequence | PBM E-score
CGGGAAGC | -0.026
ACAACACA | 0.405
CTACATCA | 0.222
AAGTATTG | 0.0978
AGGCCTTC | -0.156
CTTGTGAA | 0.182
ATTTCTAC | 0.234
CCACACAG | -0.0322
CTGTAAAG | 0.244
CATGTAGC | 0.344
ATATCTCG | -0.151
CATTACGC | 0.321
ATATGTTG | 0.346
TACAGGTA | 0.135
GTTCTGCA | 0.104
CGCTGATC | -0.177
ATACACAT | 0.399
AAATGCCG | -0.02
TATCAAAA | 0.173
AACCTCAA | 0.0617
AGCCATCG | -0.171
TTATCGAA | 0.0652
GCCACCGC | -0.33
ATCCCTAG | -0.00744
TGCCTCCA | -0.233

Sequence | PBM E-score
ACGTAAAC | 0.295
GCTTAGAA | -0.00669
CTTGTTAC | 0.274
CCCTCAGA | -0.285
ACATAACC | 0.222
ACTCTACC | -0.0519
CCTATTCA | -0.319
ATGGGTTG | 0.0606
ACACGTTA | 0.408
GATGTCAA | 0.194
TAATTAGA | 0.167
TAGATATA | 0.0377
CGCATTAG | -0.105
GTGTACAA | 0.439
CAACACAA | 0.35
CTGGAAAG | -0.217
GACACGTC | 0.2
GTCAAGTA | 0.201
TGCGTAAA | 0.441
AGCCCTCC | -0.312
AGTTAACG | 0.248
CCGTAAAG | 0.0757
ATGTTAAC | 0.448
CCACACAC | 0.0345
AACATACT | 0.255

Sequence | PBM E-score
AAAATTGG | -0.167
ACCATGTC | 0.296
GTTGTACA | 0.424
ACTACACG | 0.454
AGATGGAT | -0.265
AAATGCTG | 0.229
TACGTATA | 0.327
ACACGTAA | 0.396
GCCCCTCC | -0.277
CAATGTTA | 0.284
AGTGAACA | 0.154
ATGTCGGA | 0.0661
ACGATTCC | -0.04
CGTGTAGC | 0.344
ACATGCGT | 0.399
CATGAGTC | 0.175
AAGAACTG | -0.178
CTTTAAAC | 0.153
CTAAGATC | -0.0578
ATCTACGA | 0.014
ACATGTGG | 0.312
GACTACAC | 0.362
AACACACA | 0.391
AATACAAA | 0.363
AGTTGTAA | 0.248

Sequence | PBM E-score
AGTACAAA | 0.161
CTACATAG | 0.406
GATAACGC | 0.199
CCGCATAC | 0.0261
AACAGGTG | 0.184
ACCTAGTC | -0.177
TCATGTAA | 0.482
ATGTATAA | 0.395
ATGGTCGA | -0.0159
AATGTTGA | 0.256
AGCAACAC | 0.26
ACTTAACG | 0.14
ATAATAAC | 0.187
AAGGGCCT | -0.136
AACGAAGT | 0.0804
GCTGTATA | 0.153
GAAGGCCA | -0.38
CTCTACAG | 0.0676
ACATTTAC | 0.348
AACAAGGC | 0.219
ATTCACCA | 0.0468
TCACGTAA | 0.393
TAGGTGGA | -0.0803
CATGTAGG | 0.407
TGGTGACA | 0.087

Sequence | PBM E-score
TACACGAA | 0.456
CACATAAG | 0.117
CTCTGTAC | -0.00455
ACCAATTA | 0.195
CCGGCAGC | -0.36
CGACTGAC | -0.137
CCATGTGA | 0.184
AAATTGCC | -0.0531
GTATTAGA | 0.289
AACACAGG | 0.247
AACATTAC | 0.332
ACAAAGGG | -0.0246
GCGTGTCC | 0.142
CCTTGTAG | 0.195
TCTGCGCA | -0.00074
AAGCGTGT | 0.371
CCGCGTTA | 0.336
AGAGCCGA | -0.106
AACATGGT | 0.384
ATACATGA | 0.465
TCCGCGGA | -0.0621
AGATTCTA | 0.0504
AACATACA | 0.368
CAAGGTCC | -0.193
GGTTTATA | 0.101

Sequence | PBM E-score
CACTACAA | 0.268
CAAACATA | 0.118
AGAAAGTG | -0.223
ACCCCCGA | -0.0909
AAACGTGT | 0.375
GCGTAATA | 0.373
ATAACACG | 0.461
GCAATCTA | 0.119
GTTAAAAA | 0.369
GAGACGAC | -0.19
GAAAGTTC | -0.218
AGTTAACT | 0.129
ACACGGGA | 0.371
CTCAGTAA | -0.0267
AGGCATTC | -0.265
CCATAGCA | -0.145
CCCAAGCG | -0.19
AACACGGA | 0.374
CTACATGA | 0.421
ACACTGTA | 0.116
AGACATAT | 0.0652
AGTATTAA | 0.249
ATGTGCTA | 0.0958
